# Reference: paper PMC4336329 (PLoS ONE, 2015)
# Among all 310,000 compounds or so, about 14,000 (4.5%) showed an effect of 50% or more. The effect is printed as a negative number. The sample as a whole holds a higher share of strong results than the screen did.
# Biological target: human ether-à-go-go-related gene (hERG) potassium channel (human, UniProt Q12809)
# Assay: primary screen, population patch clamp on CHO cells stably expressing hERG; higher = less effect of the substance
# 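Also: peak tail current of the secondary pulse compared with the same well before compound.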
# human ether-à-go-go-related gene (hERG) potassium channel, sequence (Q12809 whole entry, looked up): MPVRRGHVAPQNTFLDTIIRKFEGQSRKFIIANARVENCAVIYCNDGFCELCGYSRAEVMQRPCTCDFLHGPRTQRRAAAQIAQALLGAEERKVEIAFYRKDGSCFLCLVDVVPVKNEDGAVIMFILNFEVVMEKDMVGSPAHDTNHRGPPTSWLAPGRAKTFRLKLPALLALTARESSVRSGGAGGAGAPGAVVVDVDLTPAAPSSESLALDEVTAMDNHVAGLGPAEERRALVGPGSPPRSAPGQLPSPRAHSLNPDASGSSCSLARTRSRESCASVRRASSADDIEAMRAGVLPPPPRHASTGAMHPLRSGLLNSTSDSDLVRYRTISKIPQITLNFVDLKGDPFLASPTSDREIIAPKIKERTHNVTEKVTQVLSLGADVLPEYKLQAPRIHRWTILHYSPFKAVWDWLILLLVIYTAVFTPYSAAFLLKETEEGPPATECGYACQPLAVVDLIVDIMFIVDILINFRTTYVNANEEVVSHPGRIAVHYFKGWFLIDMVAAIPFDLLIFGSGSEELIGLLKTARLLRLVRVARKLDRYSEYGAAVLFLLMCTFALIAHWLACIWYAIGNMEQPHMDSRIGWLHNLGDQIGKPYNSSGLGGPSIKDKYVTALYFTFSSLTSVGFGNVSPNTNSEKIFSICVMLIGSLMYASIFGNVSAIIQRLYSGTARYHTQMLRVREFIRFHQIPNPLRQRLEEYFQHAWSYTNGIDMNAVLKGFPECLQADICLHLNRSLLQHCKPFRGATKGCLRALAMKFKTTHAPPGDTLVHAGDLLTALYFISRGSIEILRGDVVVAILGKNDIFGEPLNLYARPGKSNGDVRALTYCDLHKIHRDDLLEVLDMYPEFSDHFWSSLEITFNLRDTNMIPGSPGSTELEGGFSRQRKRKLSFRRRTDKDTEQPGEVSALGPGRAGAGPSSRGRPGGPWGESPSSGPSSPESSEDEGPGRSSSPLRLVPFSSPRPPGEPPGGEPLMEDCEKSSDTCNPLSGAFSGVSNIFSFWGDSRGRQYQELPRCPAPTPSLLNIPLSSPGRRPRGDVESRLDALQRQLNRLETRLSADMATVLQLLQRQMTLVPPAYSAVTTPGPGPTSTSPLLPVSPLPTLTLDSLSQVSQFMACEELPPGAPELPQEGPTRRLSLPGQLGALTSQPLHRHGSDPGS
row,SMILES,"hERG current change (%, negative = inhibition) at 10uM [%]"
1,COc1ccc2[nH]c(C(=O)NCc3ccccc3)c(C)c2c1.Cl,7.03
2,CCN1CCCC1CNC(=O)c1csc2c1CCCC2 (stereo not shown),-38.9
3,CCOC(=O)c1ccc(Nc2cc(C)nc(C)c2C(=O)OCC)cc1.Cl,-62.6
4,COc1ccc(-c2nc(CN3CCN(C(=O)c4ccco4)CC3)c(C)o2)c(OC)c1C,-18
5,O=C(O)C(=O)O.OCCN(Cc1ccccc1)Cc1ccccc1O,5.17
6,COc1ccc(N(C2=NCCCS2)S(=O)(=O)c2ccc(C(C)(C)C)cc2)cc1,0.221
7,COc1ccc(NC(=O)c2c(C)noc2-c2snnc2C)cc1,-1.51
8,CC(C)NCC(O)COc1ccc(Br)cc1.Cl (stereo not shown),-30.3
9,COc1cccc(CN(C)C(=O)c2cccnc2SC)c1OC,9.74
10,C1CCCCCC2(CCCCC1)OCC(CN1CCOCC1)O2 (stereo not shown),-20.5
11,Brc1ccc(Nc2c3c(nc4ncnn24)CCC3)cc1,-21.4
12,CCc1ccc2[nH]c(=O)c(CN(Cc3ccccc3OC)C(=O)Nc3ccccc3OC)cc2c1,3.47
13,C=CCN1C2CCCC1CC(NC(=O)Nc1cccc(C(C)=O)c1)C2 (stereo not shown),5.52
14,Cc1cnc2cc(Cl)c(Cl)cc2n1,18.2
15,COc1cccc(-c2nc(-c3ccccc3)no2)c1,1.72
16,COc1ccccc1NS(=O)(=O)c1cccc(C(=O)NCC(c2ccccc2OC)N2CCCC2)c1 (stereo not shown),-12.9
17,COc1ccc(Cn2c(CCC(=O)Nc3ccccc3OC)nc3cccnc32)cc1,-3.79
18,NC(=O)C1CCN(CC(=O)Nc2cc(Cl)ccc2Oc2ccccc2)CC1,-67
19,CC(=O)OC1N=C(c2ccc(Cl)cc2)c2cc(Br)ccc2NC1=O (stereo not shown),-55
20,O=S(=O)(c1ccccc1)c1nc(-c2ccccc2)oc1NCCCN1CCOCC1,-43.9
21,C=C[C@H]1CN2CC[C@H]1C[C@@H]2[C@@H](O)c1ccnc2ccccc12,-57.1
22,Cc1ccc2c(c1)sc(=NC(=O)C1CC1)n2C,-4.01
23,CCN(CC(=O)Nc1c(F)cccc1F)C(=O)CCNS(=O)(=O)c1ccc(C)c(C)c1,1.26
24,O=C(CCc1ccccc1)Nc1ccc(NC(=O)C2CCCCC2)nc1,7.57
25,CCOC(=O)/C=C1\SCC(=O)N1CC(=O)Nc1ccccc1OC(F)F,18.8
26,CCCCn1c(=N)n(CC(O)COc2ccccc2)c2ccccc21 (stereo not shown),-73.1
27,Cc1ccc(CN2C(=O)c3ccccc3Sc3ccc(C(=O)NCCCN4CCOCC4)cc32)cc1,-2.12
28,Cc1cc(C(=O)N/N=C/c2ccc(Cl)c([N+](=O)[O-])c2)c(C)n1-c1ccc(F)cc1,-2.41

row,SMILES,"hERG current change (%, negative = inhibition) at 10uM [%]"
1,CCCNC(=S)N1CCN(c2nc(C)nc3sc4c(c23)CCCC4)CC1,-31.5
2,Cc1ccc(C)c(S(=O)(=O)N2CCN(C(=O)CCC(=O)NCc3ccc(Cl)cc3)CC2)c1,-65.1
3,COc1ccc(-c2[nH]ncc2CN2CCN(C(=O)c3cccs3)CC2)c(F)c1,-21.5
4,O=C1N(Cc2cccc(Cl)c2)C[C@@H]2C[C@@H](c3cccc4ncccc34)N3CCC[C@@]123,-48.8
5,O=C(/C=C/c1ccc(F)cc1)N1CCN(c2ncccn2)CC1,12.1
6,COc1ccc(Nc2nc3ccccc3n2C)cc1,11.3
7,C/C(=N/O)c1cc(C(C)(C)C)c(O)c(C(C)(C)C)c1,14.6
8,CS(=O)(=O)Nc1cccc(C2=NN(S(C)(=O)=O)C(c3ccccc3)C2)c1 (stereo not shown),-30.9
9,c1ccc(C2Nc3ccccc3-c3nc4ccccc4n32)cc1 (stereo not shown),-18.1
10,COc1ccc(CNC(=O)C2=CC(c3ccc(C)cc3)=NS(=O)(=O)N2C)cc1,-9.69
11,CCN(CC)CC#CCC(O)(c1ccccc1)c1ccccc1,-25.1
12,Cc1cc(OC(=O)CCCNC(=O)OC(C)(C)C)c2c3c(c(=O)oc2c1)CCC3,-9.18
13,COc1ccccc1CCNC(C)CCc1ccc(O)cc1 (stereo not shown),-52.5
14,COc1cccc(OC)c1OCCN1CCN(C(c2ccccc2)c2ccccc2)CC1,-72.7
15,CC1C(C#N)=C(N)OC2=C1C(=O)CC(C)(C)C2 (stereo not shown),9.35
16,N#CCC(=O)Nc1ccc(C(=O)OCC(=O)c2ccc3c(c2)OCCO3)cc1,10.5
17,Cn1cnnc1Sc1ccc(C(F)(F)F)cc1[N+](=O)[O-],2.45
18,Cn1nc(C(=O)N2CCN(c3ccccc3F)CC2)c2c1-c1ccccc1S(=O)(=O)C2,-21.2
19,CN1/C(=C/c2cccc[n+]2C)Sc2ccccc21.[I-],-22.7
20,CC(=O)N(C)C1=C(O)c2ccccc2C(=O)C1=O,22.3
21,CC(=O)N1CCc2cc(S(=O)(=O)NC(CC(C)C)C(=O)N3CCn4c3nc3ccccc34)ccc21 (stereo not shown),-60
22,COc1ccccc1Nc1nc(N)nc(CN2CCC(Cc3ccccc3)CC2)n1,-84.5
23,Cc1cc(NC(=O)c2ccc(Br)o2)ccc1NC(=O)c1ccco1,-58.2
24,Cc1ccccc1-c1nc(SCc2cccnc2)c2c(=O)n(C)c(=O)n(C)c2n1,10.5
25,COc1ccc(C(=O)NC(C)C2CC3CCC2C3)cc1 (stereo not shown),2.42
26,CCC(=O)N1CCN(c2ccccc2NC(=O)c2ccc([N+](=O)[O-])o2)CC1,-69
27,CN(C(=O)c1ccc(NC(=O)Cc2ccc(NC(=O)C3CCCN(C(=O)C4CC4)C3)cc2)cc1)C1CC1 (stereo not shown),-4.41
